# Measured values as given in paper PMC11006913.
# Residue numbers refer to the chain shown, from its start.
# Tests used:
# Experiment in all cases: PBM; 200 nM protein, PBS
# Conditions in all cases: dsDNA, one strand shown
# HOXC10 = HOXC10 (Homo sapiens, UniProt Q9NYD6 254-340)
# HOXC9 = HOXC9 (Homo sapiens, UniProt P31274 178-260)
# HOXD13 [1] = target: HOXD13 (Homo sapiens, UniProt P35453 263-343, T313R)
# HOXD13 [2] = target: HOXD13 (Homo sapiens, UniProt P35453 263-343)
# HOXD13 [3] = target: HOXD13 (Homo sapiens, UniProt P35453 263-343, T313A)
# Sequence of HOXD13 (Homo sapiens, UniProt P35453 263-343, T313A) (P35453 263-343 T313A): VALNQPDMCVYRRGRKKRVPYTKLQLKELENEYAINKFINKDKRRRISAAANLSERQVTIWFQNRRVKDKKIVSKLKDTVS
# NKX3-2 [4] = target: NKX3-2 (Homo sapiens, UniProt P78367 192-278, P234S)
# Sequence of NKX3-2 (Homo sapiens, UniProt P78367 192-278, P234S) (P78367 192-278 P234S): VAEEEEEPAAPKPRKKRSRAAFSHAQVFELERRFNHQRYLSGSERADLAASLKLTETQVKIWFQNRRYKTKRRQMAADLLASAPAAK
# NKX3-2 [5] = target: NKX3-2 (Homo sapiens, UniProt P78367 192-278)
# Sequence of NKX3-2 (Homo sapiens, UniProt P78367 192-278) (P78367 192-278): as the sequence (P78367 192-278 P234S) above, with S43P counted along it
# NKX2-6 = target: T1, NKX2-6 (Homo sapiens, UniProt A6NCS4 118-204, R150C)
# T1 sequence: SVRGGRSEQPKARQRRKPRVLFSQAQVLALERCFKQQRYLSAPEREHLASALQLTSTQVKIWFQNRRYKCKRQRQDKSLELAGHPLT
# SIX6 [6] = target: T2, SIX6 (Homo sapiens, UniProt O95475 114-200, L167I)
# T2 sequence: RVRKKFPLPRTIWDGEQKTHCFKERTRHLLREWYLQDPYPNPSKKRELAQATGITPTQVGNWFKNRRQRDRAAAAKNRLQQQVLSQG
# SIX6 [7] = target: T3, SIX6 (Homo sapiens, UniProt O95475 114-200, L143V)
# T3 sequence: T2 sequence with L30V, I54L
# SIX6 [8] = target: T4, SIX6 (Homo sapiens, UniProt O95475 114-200, H141N)
# T4 sequence: T2 sequence with H28N, I54L
# SIX6 [9] = target: T5, SIX6 (Homo sapiens, UniProt O95475 114-200, L167M)
# T5 sequence: T2 sequence with I54M
# SIX6 [10] = target: T6, SIX6 (Homo sapiens, UniProt O95475 114-200, L143M)
# T6 sequence: T2 sequence with L30M, I54L
# SIX6 [11] = target: T7, SIX6 (Homo sapiens, UniProt O95475 114-200, L143I)
# T7 sequence: T2 sequence with L30I, I54L
# SIX6 [12] = target: T8, SIX6 (Homo sapiens, UniProt O95475 114-200, T165G)
# T8 sequence: T2 sequence with T52G, I54L
# SIX6 [13] = target: T9, SIX6 (Homo sapiens, UniProt O95475 114-200, T139Q)
# T9 sequence: T2 sequence with T26Q, I54L
# SIX6 [14] = target: T10, SIX6 (Homo sapiens, UniProt O95475 114-200, T165A)
# T10 sequence: T2 sequence with T52A, I54L
# SIX6 [15] = target: T11, SIX6 (Homo sapiens, UniProt O95475 114-200, L167V)
# T11 sequence: T2 sequence with I54V
# SIX6 [16] = target: T12, SIX6 (Homo sapiens, UniProt O95475 114-200)
# T12 sequence: T2 sequence with I54L
# SIX6 [17] = target: T13, SIX6 (Homo sapiens, UniProt O95475 114-200, T165I)
# T13 sequence: T2 sequence with T52I, I54L
# Sequence of HOXD13 (Homo sapiens, UniProt P35453 263-343) (P35453 263-343): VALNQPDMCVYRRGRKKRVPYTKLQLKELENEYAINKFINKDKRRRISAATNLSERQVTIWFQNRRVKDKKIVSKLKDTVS
# Sequence of HOXD13 (Homo sapiens, UniProt P35453 263-343, T313R) (P35453 263-343 T313R): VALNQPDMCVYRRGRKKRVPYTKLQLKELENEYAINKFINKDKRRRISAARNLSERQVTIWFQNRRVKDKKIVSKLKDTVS
# Sequence of HOXC10 (Q9NYD6 254-340): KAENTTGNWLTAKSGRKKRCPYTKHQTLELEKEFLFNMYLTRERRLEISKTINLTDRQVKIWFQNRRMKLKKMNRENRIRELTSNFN
# Sequence of HOXC9 (P31274 178-260): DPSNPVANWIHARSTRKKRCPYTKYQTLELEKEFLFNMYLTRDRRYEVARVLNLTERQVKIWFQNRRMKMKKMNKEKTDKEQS
sequence,measurement,setting,value
ATTAATTG,binding signal,HOXC10,"12.2 upbm affinity estimate (log intensity, higher = more binding, comparable within an allelic series)"
same,binding signal,HOXC9,"12.9 upbm affinity estimate (log intensity, higher = more binding, comparable within an allelic series)"
same,binding signal,HOXD13 [1],"10.7 upbm affinity estimate (log intensity, higher = more binding, comparable within an allelic series)"
ATTAATTA,binding signal,HOXC10,"12.6 upbm affinity estimate (log intensity, higher = more binding, comparable within an allelic series)"
same,binding signal,HOXC9,"13.2 upbm affinity estimate (log intensity, higher = more binding, comparable within an allelic series)"
same,binding signal,HOXD13 [1],"10.8 upbm affinity estimate (log intensity, higher = more binding, comparable within an allelic series)"
same,binding signal,HOXD13 [2],"11.8 upbm affinity estimate (log intensity, higher = more binding, comparable within an allelic series)"
same,binding signal,HOXD13 [3],"11.6 upbm affinity estimate (log intensity, higher = more binding, comparable within an allelic series)"
ATAATTAT,binding signal,HOXC10,"12.3 upbm affinity estimate (log intensity, higher = more binding, comparable within an allelic series)"
same,binding signal,HOXC9,"12.9 upbm affinity estimate (log intensity, higher = more binding, comparable within an allelic series)"
ATTAATAG,binding signal,HOXC10,"12.2 upbm affinity estimate (log intensity, higher = more binding, comparable within an allelic series)"
same,binding signal,HOXC9,"12.6 upbm affinity estimate (log intensity, higher = more binding, comparable within an allelic series)"
same,binding signal,HOXD13 [1],"10.9 upbm affinity estimate (log intensity, higher = more binding, comparable within an allelic series)"
same,binding signal,HOXD13 [2],"11.8 upbm affinity estimate (log intensity, higher = more binding, comparable within an allelic series)"
same,binding signal,HOXD13 [3],"11.8 upbm affinity estimate (log intensity, higher = more binding, comparable within an allelic series)"
CAATTAAC,binding signal,HOXC9,"12.6 upbm affinity estimate (log intensity, higher = more binding, comparable within an allelic series)"
same,binding signal,HOXD13 [3],"11.6 upbm affinity estimate (log intensity, higher = more binding, comparable within an allelic series)"
ACTAATTG,binding signal,NKX3-2 [4],"11.8 upbm affinity estimate (log intensity, higher = more binding, comparable within an allelic series)"
same,binding signal,NKX3-2 [5],"11.8 upbm affinity estimate (log intensity, higher = more binding, comparable within an allelic series)"
GGCAGGCC,binding signal,NKX2-6,"9.24 upbm affinity estimate (log intensity, higher = more binding, comparable within an allelic series)"
same,binding signal,HOXD13 [1],"9.41 upbm affinity estimate (log intensity, higher = more binding, comparable within an allelic series)"
same,binding signal,HOXD13 [2],"9.41 upbm affinity estimate (log intensity, higher = more binding, comparable within an allelic series)"
same,binding signal,HOXD13 [3],"9.35 upbm affinity estimate (log intensity, higher = more binding, comparable within an allelic series)"
CCAGGTCC,binding signal,SIX6 [6],"9.09 upbm affinity estimate (log intensity, higher = more binding, comparable within an allelic series)"
same,binding signal,SIX6 [7],"8.75 upbm affinity estimate (log intensity, higher = more binding, comparable within an allelic series)"
same,binding signal,SIX6 [8],"8.99 upbm affinity estimate (log intensity, higher = more binding, comparable within an allelic series)"
same,binding signal,SIX6 [9],"8.79 upbm affinity estimate (log intensity, higher = more binding, comparable within an allelic series)"
same,binding signal,SIX6 [10],"9.02 upbm affinity estimate (log intensity, higher = more binding, comparable within an allelic series)"
same,binding signal,SIX6 [11],"8.99 upbm affinity estimate (log intensity, higher = more binding, comparable within an allelic series)"
same,binding signal,SIX6 [12],"9.06 upbm affinity estimate (log intensity, higher = more binding, comparable within an allelic series)"
same,binding signal,SIX6 [13],"9.28 upbm affinity estimate (log intensity, higher = more binding, comparable within an allelic series)"
same,binding signal,HOXD13 [1],"9.45 upbm affinity estimate (log intensity, higher = more binding, comparable within an allelic series)"
same,binding signal,SIX6 [14],"9.07 upbm affinity estimate (log intensity, higher = more binding, comparable within an allelic series)"
same,binding signal,HOXD13 [2],"9.43 upbm affinity estimate (log intensity, higher = more binding, comparable within an allelic series)"
same,binding signal,SIX6 [15],"9 upbm affinity estimate (log intensity, higher = more binding, comparable within an allelic series)"
same,binding signal,SIX6 [16],"9.04 upbm affinity estimate (log intensity, higher = more binding, comparable within an allelic series)"
same,binding signal,SIX6 [17],"9.08 upbm affinity estimate (log intensity, higher = more binding, comparable within an allelic series)"
same,binding signal,HOXD13 [3],"9.65 upbm affinity estimate (log intensity, higher = more binding, comparable within an allelic series)"
CAATTAAA,binding signal,HOXC10,"12.5 upbm affinity estimate (log intensity, higher = more binding, comparable within an allelic series)"
same,binding signal,HOXC9,"12.9 upbm affinity estimate (log intensity, higher = more binding, comparable within an allelic series)"
same,binding signal,HOXD13 [1],"10.7 upbm affinity estimate (log intensity, higher = more binding, comparable within an allelic series)"
same,binding signal,HOXD13 [2],"11.7 upbm affinity estimate (log intensity, higher = more binding, comparable within an allelic series)"
same,binding signal,HOXD13 [3],"11.7 upbm affinity estimate (log intensity, higher = more binding, comparable within an allelic series)"
GGCAATTA,binding signal,NKX3-2 [4],"11.8 upbm affinity estimate (log intensity, higher = more binding, comparable within an allelic series)"
same,binding signal,NKX3-2 [5],"11.9 upbm affinity estimate (log intensity, higher = more binding, comparable within an allelic series)"
CTAATTAC,binding signal,NKX3-2 [4],"11.6 upbm affinity estimate (log intensity, higher = more binding, comparable within an allelic series)"
same,binding signal,NKX3-2 [5],"11.7 upbm affinity estimate (log intensity, higher = more binding, comparable within an allelic series)"
CCCCGGCG,binding signal,HOXC10,"9.87 upbm affinity estimate (log intensity, higher = more binding, comparable within an allelic series)"
GTCAATTA,binding signal,HOXC9,"12 upbm affinity estimate (log intensity, higher = more binding, comparable within an allelic series)"
CTAATTGA,binding signal,NKX3-2 [4],"11.5 upbm affinity estimate (log intensity, higher = more binding, comparable within an allelic series)"
same,binding signal,NKX3-2 [5],"11.6 upbm affinity estimate (log intensity, higher = more binding, comparable within an allelic series)"
CCCTACGG,binding signal,HOXC9,"9.63 upbm affinity estimate (log intensity, higher = more binding, comparable within an allelic series)"
ACAATTAA,binding signal,HOXC10,"12.2 upbm affinity estimate (log intensity, higher = more binding, comparable within an allelic series)"
same,binding signal,HOXC9,"12.6 upbm affinity estimate (log intensity, higher = more binding, comparable within an allelic series)"
ATCAATTA,binding signal,HOXC9,"12.6 upbm affinity estimate (log intensity, higher = more binding, comparable within an allelic series)"
CCAATTAA,binding signal,HOXD13 [1],"10.8 upbm affinity estimate (log intensity, higher = more binding, comparable within an allelic series)"
same,binding signal,HOXD13 [2],"11.9 upbm affinity estimate (log intensity, higher = more binding, comparable within an allelic series)"
same,binding signal,HOXD13 [3],"11.8 upbm affinity estimate (log intensity, higher = more binding, comparable within an allelic series)"
same,binding signal,NKX3-2 [4],"11.7 upbm affinity estimate (log intensity, higher = more binding, comparable within an allelic series)"
same,binding signal,NKX3-2 [5],"11.8 upbm affinity estimate (log intensity, higher = more binding, comparable within an allelic series)"
GACAATTA,binding signal,NKX2-6,"11 upbm affinity estimate (log intensity, higher = more binding, comparable within an allelic series)"
